High-throughput results (PubChem BioAssay)
TrxR1 inh = inhibitors of rat thioredoxin reductase 1 | 390,000 compounds, 1% hits | O89049 | recombinant rTrxR1, NADPH fluorescence consumption, selenite substrate | AID 588453 | Potency, µM (doses to about 114 µM), for inactives: at the highest dose activity change, negative = inhibition, usual class: inhibitors; also: nearly all actives have a fitted effect of over 65% in size
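Rat TrxR1 (90 nM in the dispensed reagent) was pre-reduced with 400 uM NADPH for 5 min at room temperature, then incubated with compound for 15 min. After 400 uM selenite was added, NADPH fluorescence (Ex 340/Em 450 nm) was followed for 8 min.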
VDR inh = blocks the human vitamin D receptor. 400,000 compounds, 0.93% hits. AID 504847. VDR-SRC2-3 peptide fluorescence polarization, 2 h. Potency, µM, without a hit: max response, negative = inhibition, usual class: inhibitors
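Measured by FP: displacement of SRC2-3 coactivator peptide from VDR by library compounds, following a two-hour ambient incubation.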
TrxR1 substrate = rat thioredoxin reductase 1 substrate activity; O89049; purified TrxR1 substrate turnover, NADPH consumption readout; 390,000 compounds, 0.01% hits; Potency, µM (titrated, usually from 114 µM), for the others: at the highest dose activity change, negative = substrate turnover; also: nearly all actives have a fitted effect of over 50% in size
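Rat TrxR1, dispensed at 90 nM, was prereduced with 400 uM NADPH (final) for 5 min at ~22 deg C, then incubated with compound 15 min before 400 uM selenite. A first-read NADPH fluorescence drop versus no-compound background flagged substrates.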
GCN5L2 inh = blocks human GCN5L2 histone acetyltransferase | GCN5L2 HAT assay, ThioGlo1 CoA-SH fluorescence | Potency, µM (highest dose often 58.9 µM), without a hit: at the highest dose activity change, negative = inhibition, hits mostly inhibitors | 390,000 compounds, 0.21% hits | AID 504327
Target sequence (Q92830 whole entry, looked up): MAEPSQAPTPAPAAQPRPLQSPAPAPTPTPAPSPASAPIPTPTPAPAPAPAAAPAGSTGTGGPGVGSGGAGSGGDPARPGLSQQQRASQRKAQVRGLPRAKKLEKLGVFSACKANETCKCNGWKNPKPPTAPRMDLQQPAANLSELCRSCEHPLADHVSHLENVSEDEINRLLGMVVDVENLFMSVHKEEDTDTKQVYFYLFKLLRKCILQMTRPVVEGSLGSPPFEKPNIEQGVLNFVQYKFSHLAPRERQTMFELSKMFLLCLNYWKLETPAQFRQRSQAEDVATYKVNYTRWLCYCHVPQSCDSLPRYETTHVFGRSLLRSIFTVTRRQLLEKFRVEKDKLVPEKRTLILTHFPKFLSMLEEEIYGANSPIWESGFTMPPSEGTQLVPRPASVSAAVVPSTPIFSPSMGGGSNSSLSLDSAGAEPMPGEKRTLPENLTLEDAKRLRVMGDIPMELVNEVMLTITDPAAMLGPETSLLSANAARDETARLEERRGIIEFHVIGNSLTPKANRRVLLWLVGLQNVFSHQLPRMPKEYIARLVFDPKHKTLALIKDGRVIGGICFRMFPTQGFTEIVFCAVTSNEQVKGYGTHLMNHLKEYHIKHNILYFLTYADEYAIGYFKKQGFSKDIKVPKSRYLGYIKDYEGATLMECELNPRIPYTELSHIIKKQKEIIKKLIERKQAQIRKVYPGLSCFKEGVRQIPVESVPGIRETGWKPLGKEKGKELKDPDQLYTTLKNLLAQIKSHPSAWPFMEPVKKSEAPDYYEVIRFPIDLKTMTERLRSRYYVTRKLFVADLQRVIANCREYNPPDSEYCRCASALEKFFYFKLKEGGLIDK
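GCN5L2 (20 nM) in 50mM HEPES pH 7.5, 0.1mM EDTA, 0.01% Tween-20 preincubated 15 min with compounds at room temperature. Reaction started with H3(1-25) 75uM, acetyl-CoA 70uM, ThioGlo1 50uM; CoA-thiol fluorescence (Ex340/Em540) read at 0 and 20 min.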
* = called active by the depositor; ? = inconclusive; . = not tested or not shown; ! = a repeat was not active; [ ] = another dose, or the depositor's remark. A selection: hits, their analogues and other compounds. The true share with any hit is near 1.8%. Calls follow the shape of the dose curve; as a rule, active = well fitted curve in the direction sought with a large enough effect; inconclusive = small, poorly fitted or top-dose-only effect, or another doubt; inactive = no such curve, though single readings can be large; an effect the other way counts as inactive or inconclusive. % is scaled to controls: 0 for no effect and ±100 for the full control effect; potency is read from the fitted curve at half-maximal effect.

SMILES | TrxR1 inh | VDR inh | TrxR1 substrate | GCN5L2 inh
COc1ccc(CCn2c(=S)[nH]c3ccc(N4CCOCC4)cc3c2=O)cc1OC | 22%[57.1 µM] | -17% | 9%[57.1 µM] | -4%
Cc1ccc(S(=O)(=O)Nc2c(O)ccc3ccccc23)cc1 | ? | 32µM* | 0% | .
COc1cc(OC)c(/C=C/c2c3ccccc3cc[n+]2C)c(OC)c1 | 2% | . | -8% | .
S=C(NNc1ccnc2cc(Cl)ccc12)Nc1ccc(Cl)cc1Cl | 5% | 79µM* | -9% | -4%
CC1=C(C(=O)Nc2ccc(C)cc2C)C(c2ccccc2)n2ncc(C(=O)Nc3ccccc3)c2N1 (configuration not stated) | 26% | -1% | 7% | -20%
O=C(CCCN1C(=O)/C(=C\c2ccccc2)SC1=S)Nc1ccc(O)cc1C(=O)O | -22% | -22% | 2% | -4%
Cn1sccc1=O | 30% | 16µM* | 0% | ?
Cc1c(CC(=O)N2CCN(C(=O)C3COc4ccccc4O3)CC2)c(=O)oc2cc(O)ccc12 (configuration not stated) | 89µM* | 2% | 871% | 28µM*
CC1CCCCN1C(=O)c1cnn2c1NC(=C1CC1)C=C2C(F)F (configuration not stated) | -11% | . | -2% | .
O=C(CCl)N(C/C=C/c1ccccc1)c1ccc2c(c1)OCCO2 | 7.9µM* | -16% | 1%[57.1 µM] | -7%
O=C(Nc1ccc([N+](=O)[O-])cc1Cl)c1cc(Br)ccc1O | 16% | 10% | 4% | .
Cc1cc(C)c2c(=O)n(CC(=O)Nc3cccc(F)c3)sc2n1 | -11% | 14µM* | -10% | ?
Cc1cc(NC(c2cccnc2)c2ccc3cccnc3c2O)no1 (configuration not stated) | ? | -4% | -6%[2.29 µM] | -6%
Cc1ccc2cc(CN(CCCN3CCOCC3)C(c3nnnn3Cc3ccco3)C(C)C)c(=O)[nH]c2c1C (configuration not stated) | 10µM* | -21% | -3% | .
CN1CCN(Cc2c(O)ccc3cc(-c4ccccc4)c(=O)oc23)CC1 | -17%[57.1 µM] | 12% | 288%[57.1 µM] | ?
CCCCn1c(N)c(C(=S)NC(=O)CC(C)(C)C)c(=O)n(C)c1=O | 40µM* | -17% | -6% | -9%
CN(CCC#N)c1ccc(/C=C/c2ccnc3ccccc23)cc1 | -14% | . | -8% | .
CC(C)(C)C(=O)OCCNc1nc(-c2cccs2)nc2ccccc12 | -3% | 10% | -4% | .
O=[N+]([O-])c1cccnc1S(=O)(=O)c1ccccc1 | 1.1µM* | ? | 1% | 0%
O=C1C2C3C=CC(O3)C2C(=O)N1CC(O)c1ccccc1 (configuration not stated) | 50µM* | 4% | 5% | -16%
COc1cc(-c2nc(Cn3nnc(C(=O)Nc4ccccc4)c3C)c(C)o2)cc(OC)c1OC | 17% | -18% | -6% | -7%
CN(C)c1ccc(-c2nn3c(-c4cc(-c5ccccc5)n[nH]4)nnc3s2)cc1 | 6% | 6% | 10% | .
CCN(CC)c1ccc(/C=N/Nc2ccccc2)c(O)c1 | 8.9µM* | 79µM* | -7% | -14%
Cc1ccc(NC(=O)N/C=C/c2ccco2)cc1 | 16µM* | -7% | 18% | -17%
CCCCN(CCCC)c1ccc(/C=C2\C=Cc3ccccc32)cc1 | ? | . | -14% | .
SMILES | TrxR1 inh | VDR inh | TrxR1 substrate | GCN5L2 inh
Nc1nc(-c2nn(Cc3ccccc3F)c3ncccc23)ncc1C1CC1 | . | -14% | . | 3%
O=C(/C=C/c1ccccc1)c1cccs1 | . | 11µM* | . | -19%
CC(C)(C)C(=O)Nc1ccc(-c2nc3ccccc3s2)cc1 | -8% | 4% | -3% | -4%
COc1cccc(CNC(=O)Cn2c(=O)cc(C)c3c(C)nn(C)c32)c1OC | 16%[57.1 µM] | -5% | 3%[57.1 µM] | -11%
COc1cc(C)cc(C(=O)O)c1C1=C(O)c2cccc(O)c2C(=O)C1=O | 0% | -6% | 1% | -1%
COc1ccc(N(C(=O)c2ccccc2)S(=O)(=O)c2cccs2)cc1 | 20%[57.1 µM] | 22µM* | -5% | -12%
CC(=O)Nc1ccc(NC(=O)C2CCC(N3C(=O)C4C5C=CC(C6CC56)C4C3=O)CC2)cc1 (configuration not stated) | 25µM* | 20µM* | 2% | -7%
Cc1c(Cl)cccc1NS(=O)(=O)c1ccc2c(c1)C1C=CCC1C(c1ccc(C(=O)O)cc1)N2 (configuration not stated) | ? | ? | 4%[57.1 µM] | ?
C=CCNc1oc(-c2ccc(-c3ccccc3)cc2)nc1C#N | 14µM* | ? | -4% | -7%
C=CCOC(=O)C(=O)/C=C/c1ccc2c(c1)Cc1ccccc1-2 | -41% | 22µM* | 1%[57.1 µM] | 1%
